Test results as given in ChEMBL document CHEMBL4513216, “Probing the Open Global Health Chemical Diversity Library for Multistage-Active Starting Points for Next-Generation Antimalarials” (ACS Infect Dis, 2020).
Among all 69,000 compounds or so, about 8,600 (12%) showed an effect of 50% or more. The sample holds strong results, similar compounds and a random draw of the others, so the mix is not that of the screen.

System: Plasmodium berghei
Experiment: Screen against P. berghei liver stage (PbLuc), transformed with Luciferase, at 10uM
Assay type: functional, HepG2
Settings: tested at 10 uM

Row | SMILES | INHIBITION
1 | COC(=O)c1ccc(-c2cc(C(F)(F)F)cc(N(C)C)n2)cc1 | 23.6%
2 | CCC(=O)Nc1nnc(CCOc2ccc(OC)cc2)s1 | 40%
3 | Cc1ccc(NC2CCN(C(=O)c3cc(C)sc3C)CC2)nn1 | 9.14%
4 | O=C1COC2(CCN(C(=O)C3CC=CC3)CC2)CN1Cc1cccnc1 | -3.24%
5 | Cc1ccsc1CN(CCN(C)C)C(=O)c1ccccc1C#N | 14.6%
6 | Cc1csc2ncnc(N3CCC(Cn4cc(C(C)(C)N)nn4)CC3)c12 | 84.2%
7 | COC1CN(C(=O)CC(C)C)CCC(=O)N(C)c2ccccc21 (configuration not stated) | 1.8%
8 | O=C(Cc1csc(Cc2ccccn2)n1)NCCCN1CCCC1=O | 17.5%
9 | CN(C)Cc1nnn2c1CN(Cc1cccnc1)CCC2 | -21.1%
10 | O=C(NCc1ccccc1CN1CCOCC1)Nc1nncs1 | -10.4%
11 | Cc1nc(C)c(C(=O)N2Cc3ccccc3OCC2Cn2ccnc2)o1 (configuration not stated) | 25.8%
12 | COc1c(C)cnc(CN2CCCC2Cn2nc(C)nc2C)c1C (configuration not stated) | 27.6%
13 | Cc1n[nH]cc1CNCC1(c2cccc(F)c2)CCOCC1 | -11.9%
14 | CC(C)NC(=O)NC[C@H]1OC[C@@H](NCc2ccncc2)[C@@H]1O | -48.1%
15 | CN(Cc1cnn(C)c1)C(=O)c1ccnc(OC2CCC2)c1 | 46.4%
16 | Cc1cc(C)n(CCC(=O)N2CCCCC2c2nccs2)n1 (configuration not stated) | 36.3%
17 | CSCc1cc(F)ccc1CNCc1ccncc1 | 24.2%
18 | CC1(C)C(C(=O)NCCC2CN(Cc3c[nH]cn3)CCO2)C1(C)C (configuration not stated) | 55.5%
19 | c1nc(CCC2CCCN2)cc(N2CCCOCC2)n1 (configuration not stated) | 48.9%
20 | COC(=O)NCC(=O)NCc1nn(-c2ccccc2)c2c1CCC2 | 24.75%
21 | O=C(Nc1cccnc1)C1CCCN(c2cc(-n3cccn3)ncn2)C1 (configuration not stated) | 50.2%
22 | CC(C)n1cc(CN2CCCN(C(=O)c3cccn3C)CC2)cn1 | 34.6%
23 | Cc1cccc(CN2C(=O)C[C@H]3[C@@H]2CCN3CC2CC2)n1 | -14.3%

Row | SMILES | INHIBITION
24 | O=S(=O)(NCC1CCCN(Cc2ccccc2F)C1)C1CC1 (configuration not stated) | 11.5%
25 | COCCCN(CCOC)C(=O)Nc1ccc(C)cc1C | 7.9%
26 | COCCN1CC2(CCCN(c3ncc(Cl)cc3F)C2)CCC1=O (configuration not stated) | 78.5%
27 | Cc1cc(N2CCCC2c2nc(C)cc(CCC(=O)O)n2)ncn1 (configuration not stated) | 9.93%
28 | CN(CC(=O)N1CCCCC1Cn1cccn1)Cc1ccccc1 (configuration not stated) | 23.5%
29 | CCN(CC1CN(Cc2ncc[nH]2)CCO1)c1cccnn1 (configuration not stated) | 11.1%
30 | CCCc1cc(C(=O)N2CCCC(n3ccnc3C)C2)[nH]n1 (configuration not stated) | 10.8%
31 | CN(C)CC(C)(C)Cn1cnc(-c2ccccc2)c1-c1ncc[nH]1 | 18.8%
32 | Cc1ccc(CNC(=O)NC2CCCc3c2cnn3CCO)cn1 (configuration not stated) | 53.4%
33 | O=c1c(-c2ccnc(N3CCC[C@H]3CO)n2)cnc2sccn12 | -4.82%
34 | Cc1cccc2c1cnn2CCCNC(=O)c1cnn(C)c1 | -17.2%
35 | c1cnc(-c2nn3c(CN4CCCCCC4)nnc3s2)cn1 | 21.7%
36 | CS(=O)(=O)N1CCC2(CC1)CC(CC(=O)NCC1CC1)c1ccccc12 (configuration not stated) | 3.69%
37 | CC(C)Nc1nc(O)cc(C2CC(=O)N(C3CCCCC3)C2)n1 (configuration not stated) | -23.245%
38 | CO[C@H]1CN(Cc2cc(F)ccc2F)CC[C@@]12CCCO2 | -9.27%
39 | Cc1nc(C)n(CC2CCCN(c3ccc(C#N)cn3)C2)n1 (configuration not stated) | -10.6%
40 | Cc1nnc2n1CCN(C(=O)c1cc3cc(F)ccc3[nH]1)C2 | 14.1%
41 | CS(=O)(=O)c1ccc(CN2CCCC3(C2)C(=O)Nc2ccccc23)cc1 (configuration not stated) | 69%
42 | COCCNC(=O)NCc1ccc(-n2ccc(C(F)(F)F)n2)cc1 | -42.1%
43 | CN1CCN(Cc2ccc(-c3ccc4[nH]ccc4c3)nc2)CC1 | 27.5%
44 | COCC(=O)N1CCCC1c1nc(C)c2c(n1)N(CC(C)C)C(=O)CC2 (configuration not stated) | -16.9%
45 | O=C(CN1CCCC1CCCO)NCc1ccccn1 (configuration not stated) | 29.4%
46 | CC1c2ncc(COc3cccnc3)n2CCN1Cc1ccco1 (configuration not stated) | 54.8%

Row | SMILES | INHIBITION
47 | COC(=O)c1cccc(C(=O)N(CCC#N)CC(C)(C)C)c1 | 68.6%
48 | O=C(NC1CCc2ccccc2C1)C1CCN(Cc2ccco2)CC1 (configuration not stated) | 31%
49 | CC(=O)N1CCn2c(nnc2C2CCCCN2C(C)=O)C1 (configuration not stated) | -55%
50 | O=C(NCc1nncn1-c1ccccc1)C1CCCC1 | 11.9%
51 | CCS(=O)(=O)N1CCC(NC(=O)c2cc(C)ccc2O)CC1 | 8.665%
52 | COc1ccc(C2c3c(N)nc(SC)nc3N=C3CCCC(=O)C32)cc1 (configuration not stated) | 21.7%
53 | CCO[C@H]1CN(C(=O)c2ccnnc2)[C@@H]2COC[C@H]12 | 13.6%
54 | CO[C@H]1CCN(Cc2cnn(C)c2)[C@@H]2CN(Cc3cccnc3)C[C@H]12 | 0%
55 | O=C(NCCCn1cncn1)N1CCC(N2CCCCC2)CC1 | -17.167%
56 | Cn1cc(CN2C[C@@H]3COC[C@@H](C(=O)N4CCCCO4)[C@@H]3C2)cn1 | 39.8%
57 | NC(=O)C1CN(C(=O)c2ccc(F)cc2)CCN1CCc1ccccc1 (configuration not stated) | 22%
58 | COCC(=O)N1CCc2nc(-c3cnccn3)nc(O)c2C1 | 47.2%
59 | CC(C)c1nnc2ccc(N3CCC(C(=O)NC4CC4)CC3)nn12 | -18.9%
60 | Cc1cc2nc(C(C)C)cc(NCCNc3ncccc3C)n2n1 | 64.2%
61 | CSCCC(O)C(=O)N(C)Cc1cnn(-c2ccc(F)cc2)c1 (configuration not stated) | 24.2%
62 | COCC(=O)Nc1cnc(N2CCOCC2)nc1 | 26.9%
63 | CCOc1cc(C(=O)N(C)C)ccc1NC(=O)C(C)c1ccsc1 (configuration not stated) | 51.5%
64 | CC(=O)N1CC(=O)N(c2cccnc2)CC12CCN(Cc1nccs1)C2 (configuration not stated) | -3.52%
65 | CN1CC2(CCC(C(=O)O)CC2)Oc2ccccc2C1=O (configuration not stated) | -4.35%
66 | C1CC(CN2CC[C@@H]3O[C@@H](c4nnc(C5CC5)o4)C[C@H]3C2)CCO1 | 14.5%
67 | Cc1c(C)n(Cc2ccccn2)c2nc3c(c(N)c12)CCCCC3 | 55.3%
